Test results from PubChem BioAssay (NCATS).
A number with no mark means an inactive call. Records with an inconclusive call do not appear. Where a call stands in place of a potency, no number is given. Calls of active or inactive are those of the source. Calls come from the whole dose curve; as a rule, active = well fitted curve in the direction sought with a large enough effect; inconclusive = small, poorly fitted or top-dose-only effect, or another doubt; inactive = no such curve, though single readings can be large; an effect the other way counts as inactive or inconclusive.

What was measured:
[1] = molecular target: Cytochrome P450 3A4 (Homo sapiens) (UniProt P08684); test: qHTS Assay for Inhibitors and Substrates of Cytochrome P450 3A4 (AID 884); note: nearly all actives have a fitted effect of over 50% in size; note: potency is the fitted concentration of half-maximal effect; for activity change, negative = inhibition: series mostly up to about 57 µM
Chain of Cytochrome P450 3A4 (Homo sapiens) (P08684 whole entry, looked up): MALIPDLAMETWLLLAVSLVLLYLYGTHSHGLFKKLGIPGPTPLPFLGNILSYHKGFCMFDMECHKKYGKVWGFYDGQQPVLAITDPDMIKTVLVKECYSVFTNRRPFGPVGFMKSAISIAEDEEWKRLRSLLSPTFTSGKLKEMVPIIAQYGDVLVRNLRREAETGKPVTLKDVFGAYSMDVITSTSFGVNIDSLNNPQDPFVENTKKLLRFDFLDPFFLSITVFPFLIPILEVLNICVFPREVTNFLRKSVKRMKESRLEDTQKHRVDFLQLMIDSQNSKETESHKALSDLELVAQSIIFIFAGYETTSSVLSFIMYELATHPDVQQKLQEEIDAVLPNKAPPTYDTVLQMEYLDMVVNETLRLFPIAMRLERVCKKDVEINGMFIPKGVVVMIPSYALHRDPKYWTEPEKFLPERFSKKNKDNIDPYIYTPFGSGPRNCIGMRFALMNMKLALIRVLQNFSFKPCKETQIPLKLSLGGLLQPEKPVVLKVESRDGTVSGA
Summary of the method: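 20 nM human CYP3A4 with 25 uM Luciferin-PPXE (at KM) in 200 mM KPO4, preincubated 10 min with compound; NADPH regeneration started a 60 min RT reaction. Luciferin detected by luminescence, normalized to 57 uM ketoconazole as full inhibition.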

[2] = Cell Viability - LYMP2-001 (AID 921); note: nearly all actives have a fitted effect of over 70% in size; note: potency is the fitted concentration of half-maximal effect
Summary of the method: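 Human lymphoblastoid cells (Coriell), 2500 per well, were preincubated 5 hr at 37 C, then exposed to compounds in complete medium for 24 hr at 37 C. Cellular ATP was read by CellTiter-Glo luminescence; AC50 from Hill fits of concentration-response data.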

[3] = Confirmation and Secondary Assay for Modulators of Hemoglobin Beta Chain Splicing at IVS2 654 locus (AID 910)
Summary of the method: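 HeLa cells stably carrying EGFP interrupted by mutant beta-globin IVS2-654 intron (CMV-driven) were treated with compound for 2 days at 37C; corrected splicing was scored as total peak GFP intensity per well (488 nm excitation, 500-520 nm emission).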

[4] = Confirmation and Secondary Assay for Modulators of Hemoglobin Beta Chain Splicing at IVS2 705 locus (AID 930);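 note: HeLa cells stably expressing the EGFP-705 splicing reporter; GFP fluorescence per well restored by corrected splicing of the IVS2-705 intron in EGFP; series mostly up to about 46 µM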
Summary of the method: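 HeLa cells stably carrying EGFP interrupted by mutant beta-globin intron 2 (IVS2-705) treated 2 days at 37C with compound; 500 nM antisense PNA as control. Correct splicing read as total peak GFP intensity per well by laser-scanning cytometry.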

[5] = molecular target: Guanine nucleotide-binding protein G(i) subunit alpha-1 (Homo sapiens) (UniProt P63096); test: qHTS Assay for Inhibitors of RGS12 GoLoco Motif Activity (Green Fluorophore) (AID 879);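 note: negative values mean loss of peptide binding seen as reduced polarization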
Chain of Guanine nucleotide-binding protein G(i) subunit alpha-1 (Homo sapiens) (P63096 whole entry, looked up): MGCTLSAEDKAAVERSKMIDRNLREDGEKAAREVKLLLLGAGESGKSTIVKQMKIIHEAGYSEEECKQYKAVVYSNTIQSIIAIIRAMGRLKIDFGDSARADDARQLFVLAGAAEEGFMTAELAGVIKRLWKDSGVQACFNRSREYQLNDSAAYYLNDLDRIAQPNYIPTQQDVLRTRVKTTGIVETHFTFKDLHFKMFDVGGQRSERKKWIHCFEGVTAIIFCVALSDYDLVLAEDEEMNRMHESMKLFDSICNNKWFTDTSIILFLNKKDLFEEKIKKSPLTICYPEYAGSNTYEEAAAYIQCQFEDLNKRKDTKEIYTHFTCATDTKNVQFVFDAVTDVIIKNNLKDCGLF
Summary of the method: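 Fluorescence polarization assay: 50 nM Gαi1 with 10 nM FITC-labeled RGS12 GoLoco peptide in 10 mM Tris pH 7.5, 150 mM NaCl, 0.1 mM GDP, 0.05% NP40, 10 min at room temperature with compound.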

[6] = molecular target: Cytochrome P450 3A4 (Homo sapiens) (UniProt P08684); test: qHTS Assay for Activators of Cytochrome P450 3A4 (AID 885); note: nearly all actives have a fitted effect of over 65% in size
Summary of the method: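 Signal was normalized against complete inhibition by 57 uM ketoconazole. The reaction used 20nM CYP3A4 with 25uM Luciferin-PPXE, 10-min compound preincubation and a 60-min NADPH-supported step at RT.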

[7] = molecular target: Cytochrome P450 2D6 (Homo sapiens) (UniProt P10635); test: qHTS Assay for Inhibitors and Substrates of Cytochrome P450 2D6 (AID 891); note: nearly all actives have a fitted effect of over 60% in size; note: potency is the fitted concentration of half-maximal effect;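 for activity change, negative = inhibition: luciferin methyl ether substrate demethylated by CYP2D6 with NADPH regeneration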
Chain of Cytochrome P450 2D6 (Homo sapiens) (P10635 whole entry, looked up): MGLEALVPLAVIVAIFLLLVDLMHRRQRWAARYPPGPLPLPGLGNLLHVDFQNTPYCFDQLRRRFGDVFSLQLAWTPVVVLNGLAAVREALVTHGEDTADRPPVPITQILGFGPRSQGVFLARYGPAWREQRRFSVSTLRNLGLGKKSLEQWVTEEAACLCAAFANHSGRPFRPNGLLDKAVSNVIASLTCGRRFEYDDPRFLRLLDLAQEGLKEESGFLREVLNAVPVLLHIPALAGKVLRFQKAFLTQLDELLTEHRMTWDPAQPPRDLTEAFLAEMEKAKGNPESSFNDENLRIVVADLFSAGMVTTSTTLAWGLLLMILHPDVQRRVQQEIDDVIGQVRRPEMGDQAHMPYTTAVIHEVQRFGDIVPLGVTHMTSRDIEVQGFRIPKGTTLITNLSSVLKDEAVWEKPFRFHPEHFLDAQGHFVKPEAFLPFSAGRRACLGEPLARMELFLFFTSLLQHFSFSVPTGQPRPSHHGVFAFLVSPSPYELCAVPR
Summary of the method: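 Human CYP2D6 (5 nM) with 30 uM Luciferin-ME EGE (at Km) in 100 mM KPO4, compound preincubated 10 min, then NADPH regeneration system for 60 min at room temperature. Luciferin read by luminescence; normalized to 1.43 uM quinidine.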

[8] = molecular target: Cytochrome P450 2C9 (Homo sapiens) (UniProt P11712); test: qHTS Assay for Inhibitors and Substrates of Cytochrome P450 2C9 (AID 883); note: nearly all actives have a fitted effect of over 60% in size; note: potency is the fitted concentration of half-maximal effect
Chain of Cytochrome P450 2C9 (Homo sapiens) (P11712 whole entry, looked up): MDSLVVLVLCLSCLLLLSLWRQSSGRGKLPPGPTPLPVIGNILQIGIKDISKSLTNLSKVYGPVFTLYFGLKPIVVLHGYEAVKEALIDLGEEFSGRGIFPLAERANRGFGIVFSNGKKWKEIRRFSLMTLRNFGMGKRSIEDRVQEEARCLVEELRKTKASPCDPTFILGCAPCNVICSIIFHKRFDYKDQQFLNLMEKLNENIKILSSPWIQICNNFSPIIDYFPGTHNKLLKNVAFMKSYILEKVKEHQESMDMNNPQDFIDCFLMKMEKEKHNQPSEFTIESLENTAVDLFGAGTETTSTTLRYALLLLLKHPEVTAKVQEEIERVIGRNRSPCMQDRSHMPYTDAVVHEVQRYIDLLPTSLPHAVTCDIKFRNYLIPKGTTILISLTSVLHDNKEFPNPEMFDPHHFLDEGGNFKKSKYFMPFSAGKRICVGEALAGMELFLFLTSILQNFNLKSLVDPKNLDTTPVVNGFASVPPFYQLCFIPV
Summary of the method: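 A luminogenic readout tracked human CYP2C9 (10nM) converting deoxyluciferin (100uM, at KM) in 25mM KPO4 during 60 min at 37C with regenerated NADPH. Values normalized to 57uM sulphaphenazole as complete inhibition.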

[9] = molecular target: Cytochrome P450 2C19 (Homo sapiens) (UniProt P33261); test: qHTS Assay for Inhibitors and Substrates of Cytochrome P450 2C19 (AID 899); conditions: recombinant CYP2C19, luciferin-H EGE luminescence; note: potency is the fitted concentration of half-maximal effect; nearly all actives have a fitted effect of over 60% in size
Chain of Cytochrome P450 2C19 (Homo sapiens) (P33261 whole entry, looked up): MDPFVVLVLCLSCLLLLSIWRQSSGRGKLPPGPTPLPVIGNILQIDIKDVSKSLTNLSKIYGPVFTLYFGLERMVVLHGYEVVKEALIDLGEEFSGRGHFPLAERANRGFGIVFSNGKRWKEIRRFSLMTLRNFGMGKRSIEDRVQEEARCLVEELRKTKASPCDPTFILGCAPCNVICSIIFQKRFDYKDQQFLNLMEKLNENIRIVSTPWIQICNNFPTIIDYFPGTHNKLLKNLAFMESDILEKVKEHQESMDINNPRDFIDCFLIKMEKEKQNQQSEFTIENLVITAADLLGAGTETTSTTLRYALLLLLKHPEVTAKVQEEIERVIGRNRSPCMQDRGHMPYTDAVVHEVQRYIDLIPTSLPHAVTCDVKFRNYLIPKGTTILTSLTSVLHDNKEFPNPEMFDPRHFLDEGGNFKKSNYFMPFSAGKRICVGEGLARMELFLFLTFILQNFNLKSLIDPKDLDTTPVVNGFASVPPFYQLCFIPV
Summary of the method: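 NADPH-dependent conversion of Luciferin-H EGE (10uM, at KM) by 5nM enzyme in 50mM KPO4, 60 min at 37C following 10 min compound preincubation. Stopped with luciferin detection buffer; luminescence read after 20 min.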

## O=P(O)(O)O
[1]
  Potency: inactive
[2]
  Potency: inactive

## Cc1ncc[nH]1
[1]
  Potency: inactive
[2]
  Potency: inactive

## CC(=O)Oc1cccc(C(=O)O)c1OC(C)=O
[1]
  Potency: inactive
[3]
  Potency: inactive
[4]
  Potency: inactive

## ClC(Cl)Cl
[1]
  Potency: inactive
[2]
  Potency: inactive

## Cc1cc(C)c(NC(=O)C[C@H](CC(=O)O)c2cccc3ccccc23)c(C(=O)N2CCC3(CCCC3)CC2)c1
[5]
  outcome: inactive
[6]
  Potency: inactive

## NC(N)=O
[1]
  Potency: inactive
[3]
  Potency: inactive
[2]
  Potency: inactive
[4]
  Potency: inactive

## Cc1c(O)c(=O)ccn1C
[1]
  activity change, negative = inhibition: -11.6% [at 11.4 µM]
[7]
  Potency: inactive

## N#Cc1ccc2c(c1)N(CCCN1CCC(O)CC1)c1ccccc1S2
[1]
  Potency: inactive
[3]
  Potency: inactive
[4]
  Potency: inactive

## CCCCC[C@H](O)/C=C/[C@H]1[C@H](O)CC(=O)[C@@H]1C/C=C\CCCC(=O)O
[1]
  Potency: inactive

## OCC(O)CO
[1]
  Potency: inactive
[2]
  Potency: inactive

## O.O.O.O.O.O.O.O=S(=O)([O-])[O-].[Co+2]
[1]
  Potency: inactive

## C[C@H]1O[C@@H](O[C@H]2[C@@H](O)C[C@H](O[C@H]3[C@@H](O)C[C@H](O[C@H]4CC[C@@]5(C)[C@H](CC[C@@H]6[C@@H]5C[C@@H](O)[C@]5(C)[C@@H](C7=CC(=O)OC7)CC[C@]65O)C4)O[C@@H]3C)O[C@@H]2C)C[C@H](O)[C@@H]1O
[1]
  Potency: inactive
[2]
  Potency: 0.316 µM (active)

## O=C(O)Cc1nn(Cc2ccc(Br)cc2F)c(=O)c2ccccc12
[8]
  Potency: inactive

## CC(=O)Nc1ccc(OC(=O)c2ccccc2O)cc1
[1]
  Potency: inactive
[3]
  Potency: inactive
[4]
  Potency: inactive

## CC1CCC(NC(=O)N(CCCl)N=O)CC1 (stereo not drawn)
[1]
  Potency: inactive
[3]
  Potency: inactive
[4]
  Potency: inactive

## Cc1cc(-c2ccc(N=Nc3ccc4c(S(=O)(=O)O)cc(S(=O)(=O)O)c(N)c4c3O)c(C)c2)ccc1N=Nc1ccc2c(S(=O)(=O)O)cc(S(=O)(=O)O)c(N)c2c1O
[8]
  Potency: 7.94 µM (active)
[1]
  Potency: 15.8 µM (active)
[6]
  Potency: inactive
[7]
  Potency: 15.8 µM (active)
[9]
  Potency: 0.199 µM (active)
